# Measurements reported in PubChem BioAssay (NCI).
# Several values for one entry are separate records, joined by “and”; a condition that tells them apart may be missing. Equal entries are not always repeated. This is part of a sample that, as a whole, favours compounds with a hit. Of some 79,000 tested, about 15% had one in any assay. A structure can be active in one record and inactive in another. Activity calls are given as the source filed them. No stated cut-off is given here; in the data, active means growth inhibition above about 70%; inactive means the rest.
# Assay: NCI Yeast Anticancer Drug Screen. Data for the rad50 strain (AID 155);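 further: 0% = growth of vehicle-only cultures of the same strain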
# Conditions: S. cerevisiae rad50 strain growth inhibition; at 5.0 µM (retest, dose inferred, filed as 0.5); stronger effect = higher value
# Summary of the method: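 Growth of the mutant yeast was measured after compound exposure and referenced to vehicle-treated cultures.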
row,SMILES,growth inhibition
1,O=C1C(CN2CCCCC2)CCCC1CN1CCCCC1 (stereo not drawn),0% (inactive)
2,NC(=O)c1cc(Br)cc(Br)c1O,14% (inactive)
3,CN(C)c1ccc(/C=C/c2ccc3ccccc3[n+]2C)cc1,1% (inactive)
4,C1=C(CN2CCCCC2)COc2ccccc21,9% (inactive)
5,O=C1Nc2ccccc2C1(O)C/C(=N/O)c1ccc2ccccc2c1 (stereo not drawn),34% (inactive)
6,CC(C)(S)C(N)C(=O)O (stereo not drawn),-14% (inactive)
7,COC(=O)[C@@H](NS(=O)(=O)CC12CCC(CC1)C2(C)C)C(C)(C)C,2% (inactive)
8,CN(CCN1C(=O)c2cccc3cccc(c23)C1=O)CCN1C(=O)c2cccc3cccc(c23)C1=O,97% (active)
9,CN(C)CCCN=c1c2ccccc2n(O)c2cccc([N+](=O)[O-])c12,6% (inactive)
10,O=C(/C=C/c1ccc(Cl)cc1)NC1C=Nc2ccc([N+](=O)[O-])cc2NC1=O (stereo not drawn),32% (inactive)
11,O=C(CC(=O)CC(O)(c1ccccc1)c1ccccc1)CC(=O)c1ccccc1,-4% (inactive)
12,O=C(c1ccc(Cl)cc1)C(O)c1ccc(Cl)cc1 (stereo not drawn),-2% (inactive) and 10% (inactive)
13,COc1ccc2c(c1)C(Cc1ccc(Oc3ccc(CC4c5cc(OC)ccc5CC[N+]4(C)C)cc3)cc1)[N+](C)(C)CC2 (stereo not drawn),-12% (inactive)
14,O=C(NO)c1cccnc1,2% (inactive)
15,Oc1c(Cl)c(Cl)c(Cl)c2ccccc12,84% (active)
16,CSC1SCC2C(=O)N(C)C(C(C)C)C(=O)OCC(NC(=O)c3cnc4ccccc4n3)C(=O)NC(C)C(=O)N(C)C1C(=O)N(C)C(C(C)C)C(=O)OCC(NC(=O)c1cnc3ccccc3n1)C(=O)NC(C)C(=O)N2C (stereo not drawn),8% (inactive) and 97% (active)
17,O=C(O)C1(Cc2ccccc2)Cc2cc3c(cc2C1)CCC3,5% (inactive)
18,CC1=C(C(=O)Nc2c(C)cccc2C)C(c2ccc3c(c2)OCO3)C(C(=O)Nc2c(C)cccc2C)=C(C)N1,25% (inactive)
19,COc1cc2c(c3c1/c(=N/N(C)C)c1ccccc1n3C)C=CC(C)(C)O2,23% (inactive)

row,SMILES,growth inhibition
1,CC(=O)Nc1nc(N)c2ncn(C3OC(C(O)CO)C(O)C3O)c2n1 (stereo not drawn),0% (inactive)
2,CC(C)(Cc1nocc1C(C)(C)CC#N)c1cc(CC(C)(C)C2(C)OCCO2)no1,-4% (inactive)
3,CCOC(=O)c1c[nH]c2c(ccc3cccnc32)c1=O,10% (inactive) and 5% (inactive)
4,Cc1ncc(C[n+]2cccc(CCO)c2C)c(N)n1,4% (inactive) and 16% (inactive)
5,Clc1ccc2c(c1)[nH]c1c2nc2ccccn21,21% (inactive)
6,O=C(O)c1ccccc1C(=O)O,-3% (inactive)
7,COC1/C=C/OC2(C)Oc3c(C)c(O)c4c(c3C2=O)C(=O)C=C(NC(=O)/C(C)=C\C=C\C(C)C2OC(C)(C)OC(C2C)C(C)C(OC(C)=O)C1C)C4=O (stereo not drawn),2% (inactive)
8,CCN(CC)CCCn1c2cc(=O)c(=O)cc-2[nH]c2cc(C)ccc21,1% (inactive)
9,O=[N+]([O-])c1ccc(N/N=C/CC(O)(C(F)(F)F)C(F)(F)F)c([N+](=O)[O-])c1,0% (inactive)
10,OCc1ccccc1C(c1ccccc1)c1ccccc1,0% (inactive)
11,COc1ccc2[nH]c3c(C)c4ccncc4c(C)c3c2c1,95% (active)
12,CC(C)CCC[C@@H](C)[C@H]1CC[C@H]2[C@@H]3CC=C4N5CCCN=C5CC[C@]4(C)[C@H]3CC[C@]12C,2% (inactive)
13,CC(C)CCCC(C)C1CCC2C3CC=C4CC([n+]5cccc6ccccc65)CCC4(C)C3CCC12C (stereo not drawn),78% (active)
14,O=C1/C(=C/c2ccc(Cl)cc2)CNC/C1=C\c1ccc(Cl)cc1,83% (active) and 48% (inactive)
15,CCn1c2ccccc2c2ccc(N=Cc3ccc(N(C)C)cc3)cc21,1% (inactive)
16,O=C1NC(=O)c2cc([N+](=O)[O-])ccc21,-9% (inactive)
17,O=c1[nH]c(SCc2c(Cl)c(Cl)c(Cl)c(Cl)c2Cl)nc(=S)[nH]1,1% (inactive)
18,Cn1c2nc3ccccc3c-2cc2ccccc21,44% (inactive)
19,O=Cc1cc(Br)ccc1O,21% (inactive) and 9% (inactive)
